The results in this text go back to PubChem BioAssay AID1851 (National Center for Advancing Translational Sciences (NCATS), 2009).

SMILES strings stand for the structures. Among all 16,000 compounds or so, about 5,700 (36%) were called active. About 24% were inconclusive and are not listed. This is one part of the list. A number with no mark means an inactive call. Calls come from the whole dose curve; as a rule, active = well fitted curve in the direction sought with a large enough effect; inconclusive = small, poorly fitted or top-dose-only effect, or effect the other way; inactive = no such curve, though single readings can be large or run the other way.
% is set by controls: 0 for no effect and ±100 for the full control effect.

Chain of Cytochrome P450 1A2 (Homo sapiens) (P05177 whole entry, looked up): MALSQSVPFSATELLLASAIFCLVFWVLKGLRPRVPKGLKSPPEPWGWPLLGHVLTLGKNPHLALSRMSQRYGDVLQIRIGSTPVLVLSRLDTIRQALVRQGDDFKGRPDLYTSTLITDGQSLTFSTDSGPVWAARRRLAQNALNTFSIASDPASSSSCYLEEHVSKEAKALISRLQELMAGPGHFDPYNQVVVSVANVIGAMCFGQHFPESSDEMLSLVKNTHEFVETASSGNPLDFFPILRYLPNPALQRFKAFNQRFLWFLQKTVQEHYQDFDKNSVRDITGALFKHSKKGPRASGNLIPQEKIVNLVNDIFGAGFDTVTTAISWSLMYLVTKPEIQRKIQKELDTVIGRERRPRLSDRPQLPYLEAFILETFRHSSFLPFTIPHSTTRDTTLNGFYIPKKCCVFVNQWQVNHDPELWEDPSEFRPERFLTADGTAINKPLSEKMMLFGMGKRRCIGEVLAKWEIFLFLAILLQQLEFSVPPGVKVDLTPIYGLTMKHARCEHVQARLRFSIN

The experiment has as its target Cytochrome P450 1A2 (Homo sapiens) (UniProt P05177). As to the kind of experiment: Cytochrome panel assay with activity outcomes. The settings on record: recombinant CYP, pro-luciferin dealkylation, luminescence, p450-cyp1a2; series mostly up to 57.1 µM.
Turning to `Cn1c(C[C@@H](O)c2nc3ccccc3n2C)nc2ccccc21`, the activity, negative = inhibition was -2.56% [at 2.29 µM].

For `N[C@@H]1CONC1=O`, the AC50 (in general, the concentration at which the activity in the assay is half-maximal) is “inactive”.

As for `COc1ccccc1CN1CCC2(CC1)CCN(C(C)=O)CC2`, the AC50 entry is “inactive”.

For the compound `C[C@@H](C(=O)Nc1ccc2ccccc2c1)[C@H]1C[C@]1(C)[C@H](NS(=O)(=O)c1ccc2ccccc2c1)c1ccccc1`, the AC50 result was “inactive”.

Take `CC1(C)O[C@@H]2C[C@H]3[C@H]4C[C@H](F)C5=CC(=O)CC[C@]5(C)[C@@H]4[C@H](O)C[C@]3(C)[C@]2(C(=O)CO)O1`: the activity, negative = inhibition is -7.21% [at 25.6 µM].

Turning to `Cc1cccc(NC(=O)CC2Nc3cccc4cccc(c34)NC2=O)c1` (centres undefined), the AC50 was 5.01 µM (active).

For the compound `COc1cc(OC)c(NC(=S)Nc2cccc(C(C)=O)c2)cc1Cl`, the AC50 is 6.31 µM (active).

`O=C1CC[C@H](NC(=O)c2ccccc2)C(=O)N1`: the activity, negative = inhibition is -20.9% [at 11.4 µM].

For `CN(C)c1nc(C#N)nc(N2CCOCC2)n1`, the AC50 was 1.58 µM (active).

As for `C=C(C)C1CC=C(C)/C(=N/NC(=O)c2ccc(NC(=O)c3cccc(C)c3)cc2)C1` (centres undefined), the AC50 entry was “inactive”.

Turning to `CN(C)c1ccc(-c2noc(C3CCN(S(=O)(=O)c4cccc(C(=O)O)c4)CC3)n2)cc1`, the AC50 entry is “inactive”.

In the case of `Nc1nc(SC/C=C\c2ccccc2)c2[nH]cnc2n1`, the AC50 is 5.01 µM (active).

As for `Cc1cc(CN2CCCCC2)c(O)c(CN2CCCCC2)c1`, the activity, negative = inhibition was -18.8% [at 2.29 µM].

As to `CC(=O)N(/N=C1\Sc2ccccc2C1=O)c1ccccc1`, the AC50 was 2.24 µM (active).

In the case of `O=C(CCCC(=O)OCC(=O)c1ccc(Cl)cc1Cl)Nc1cc(C(F)(F)F)ccc1Cl`, the AC50 was 2.82 µM (active).

With `CCOC(=O)N1CCN(C(=O)CSCc2ccc(Cl)cc2)CC1`, the AC50 was 6.31 µM (active).

For `N/C(CC(=O)Nc1cc(C(F)(F)F)ccc1Cl)=N\O`, the AC50 is 1.58 µM (active).

For the compound `O=C(Cc1ccccc1)NC(=S)Nc1cc(C(F)(F)F)ccc1Cl`, the AC50 is 2 µM (active).

On to `CC(C)C(=O)Nc1cc2c(cc1C(=O)c1ccccc1)OCCO2`, for which the AC50 is 14.1 µM (active).

With `CCc1cccc(NC(=O)CN(C)S(=O)(=O)c2cnc[nH]2)c1`, the AC50 result was “inactive”.

On to `COc1ccc(-c2nc(-c3cccc(C)c3)nc(N3CCN(C)CC3)c2C#N)cc1`, for which the AC50 result is “inactive”.

With `O=C(NCCCN1CCOCC1)c1cc2c(s1)CSC2`, the AC50 result is “inactive”.

For `CCOC(=O)C1=C(c2ccccc2)N=c2s/c(=C\c3ccco3)c(=O)n2C1c1cccs1` (centres undefined), the AC50 is 6.31 µM (active).

Consider `O=C(Nc1cccc(F)c1)N1CC[C@@]2(CCCN(C(=O)c3cnccn3)C2)C1`, for which the AC50 entry is “inactive”.

Take `O=C(O)C1C2C=CC3(CN(Cc4ccccn4)C(=O)C13)O2` (centres undefined): the AC50 result is “inactive”.

Regarding `CCOC(=O)c1c(NC(=O)c2c(Br)cnn2C)c(C#N)nn1-c1ccccc1`, the AC50 was 0.631 µM (active).

For the compound `O=C1[C@H]2[C@H]3[C@H](O)[C@H](O)C/C(=N/OCc4ccccc4)[C@@H]3CC[C@@H]2C(=O)N1C[C@@H]1CCCO1`, the activity, negative = inhibition was 1.8% [at 11.4 µM].

As to `CC(NC(=O)c1cccc(F)c1)C(c1cccs1)N1CCN(C)CC1` (centres undefined), the AC50 entry is “inactive”.

As for `OCCN(CCO)c1ncnc2nc[nH]c12`, the activity, negative = inhibition is -9.2% [at 11.4 µM].

Turning to `O=C1C(Cl)=C(Nc2ccc(S(=O)(=O)Nc3ccccn3)cc2)C(=O)c2ccccc21`, the AC50 was 3.16 µM (active).

As to `CC(C)c1ccc(O)c(NC(=O)c2ncn[nH]2)c1`, the AC50 is 15.8 µM (active).

For `Nc1cc(-c2ccncc2)c[nH]c1=O`, the AC50 is 15.8 µM (active).

For `COc1ccccc1N1CCN(CCCNc2cc(=O)n(C)c(=O)n2C)CC1`, the AC50 entry was “inactive”.

Regarding `NC(=O)C1(N2CCCCC2)CCN(C(=O)c2ccc(-n3cnnn3)cc2)CC1`, the AC50 entry is “inactive”.

Consider `CC1(C)N=C(N)N=C(N)N1c1cccc(CSc2ccccc2)c1`, for which the activity, negative = inhibition is -17.2% [at 2.29 µM].

On to `CN(C)Cc1ccc(-c2cc3onc(-c4ccccc4)c3c(=O)n2C)cc1`, for which the activity, negative = inhibition is -13.3% [at 11.4 µM].

`CC(C)COP(=O)(OCC(C)C)C(O)c1ccccc1F` (centres undefined): the AC50 entry is “inactive”.

As to `O=C(O)CSCCc1ccccc1`, the activity, negative = inhibition is -15.5% [at 11.4 µM].

Turning to `Cc1ccc(C)n1CCN1CCN(CC(=O)Nc2cc(C(F)(F)F)ccc2Cl)CC1`, the AC50 is 25.1 µM (active).

In the case of `COc1ccc(NC(C)=O)cc1NC(=O)CN1CCN(C2c3ccccc3-c3ccccc32)CC1`, the AC50 is 28.2 µM (active).

As to `OCCNCCCOc1cccc(Cl)c1Cl`, the AC50 is 0.2 µM (active).

Consider `S=C1N(c2ccccc2)C(c2ccc(Cl)cc2)N2CCCN12` (centres undefined), for which the AC50 is 4.47 µM (active).

As to `O=C(c1ccccc1)c1cc(F)c(N2CCOCC2)cc1Cl`, the AC50 is 11.2 µM (active).

Take `CC(C)[C@H](N)c1nnc(SCc2ccc(Cl)cc2)o1`: the AC50 was 0.794 µM (active).

Regarding `COc1cccc(-c2cc(C(F)(F)F)nc(N3CCOCC3)n2)c1`, the half-maximal activity concentration (AC50) is 0.794 µM (active).

Turning to `COc1cccc(-c2cncnc2NC2CCNCC2)c1`, the AC50 entry was “inactive”.

Turning to `CO[C@H]1C=CO[C@]2(C)Oc3c(C)c(O)c4c(O)c(c5c(c4c3C2=O)NC2(CCN(CC(C)C)CC2)N=5)=NC(=O)C(C)=CC=C[C@@H](C)[C@@H](O)[C@@H](C)[C@@H](O)[C@@H](C)[C@@H](OC(C)=O)[C@@H]1C`, the AC50 result is “inactive”.

For `Cc1cccc(C(=O)N2CCC(c3nc(-c4ccc(S(=O)(=O)N5CCOCC5)cc4)no3)CC2)c1`, the AC50 entry was “inactive”.

Take `COc1ccccc1NC(=O)Nc1nnc(-c2ccco2)s1`: the AC50 is 2 µM (active).

For the compound `COc1ccc(CN(CCN(C)C)c2ccccn2)cc1`, the AC50 result was “inactive”.

For `CCOC(=O)n1c(=O)n(Cc2ccccc2Cl)c2ccccc21`, the AC50 is 4.47 µM (active).

In the case of `C[n+]1cc(-c2ccccc2)n2c1CCCCC2`, the AC50 entry is “inactive”.

As for `COc1ccc(NC(=O)N2CC[C@@]3(CCCN(C(=O)c4cnccn4)C3)C2)cc1`, the AC50 entry was “inactive”.

For `CC(C)CNc1nc(N)[nH]c(=O)c1NC=O`, the activity, negative = inhibition was -20.7% [at 11.4 µM].

Consider `O=C1NC(=S)N/C1=C/c1cccc([N+](=O)[O-])c1O`, for which the AC50 entry is “inactive”.

`C=CCNC(=O)c1csc(-c2ccccc2)n1`: the AC50 is 0.631 µM (active).

As for `Cc1cnc(CNc2nc(-c3cccnc3)nc3ccccc23)cn1`, the AC50 was 2.51 µM (active).

In the case of `O=C1C2C3C=CC([C@@H]2C(=O)N1C1CCCCC1)[C@H]1C(=O)N(C2CCCCC2)C(=O)C31` (some centres undefined), the AC50 result is “inactive”.

As for `CC(C)[C@H](N)c1nnc(SC/C=C/c2ccccc2)o1`, the AC50 is 0.631 µM (active).
